From ChEMBL document CHEMBL1961873, “Compounds: GSK PKIS; Assays: Nanosyn kinase panel” (2012)

Legend:
[1] = biological target: Ribosomal protein S6 kinase alpha-6 (Homo sapiens) (UniProt Q9UK32); details: at 1 µM;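 note: each value is a mean inhibition of RSK4 from a GSK PKIS panel screen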
[2] = biological target: T1, Serine/threonine-protein kinase Sgk1 (Homo sapiens) (UniProt O00141); details: at 0.1 µM
T1 sequence (whole entry): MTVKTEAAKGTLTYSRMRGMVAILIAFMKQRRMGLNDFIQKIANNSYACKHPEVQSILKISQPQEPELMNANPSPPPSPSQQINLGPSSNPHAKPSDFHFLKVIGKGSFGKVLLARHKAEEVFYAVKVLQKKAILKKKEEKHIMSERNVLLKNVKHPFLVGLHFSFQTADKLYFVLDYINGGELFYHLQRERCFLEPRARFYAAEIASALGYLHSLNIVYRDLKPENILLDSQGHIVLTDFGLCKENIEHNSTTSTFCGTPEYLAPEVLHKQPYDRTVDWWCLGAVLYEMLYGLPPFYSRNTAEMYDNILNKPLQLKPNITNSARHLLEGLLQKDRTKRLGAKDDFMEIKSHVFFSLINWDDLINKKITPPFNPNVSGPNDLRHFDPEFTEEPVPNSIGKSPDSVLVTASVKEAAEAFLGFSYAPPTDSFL

[3] = biological target: T1, Serine/threonine-protein kinase Sgk1 (Homo sapiens); details: at 1 µM
[4] = biological target: T2, Serine/threonine-protein kinase Sgk2 (Homo sapiens) (UniProt Q9HBY8); details: at 0.1 µM
T2 sequence (whole entry): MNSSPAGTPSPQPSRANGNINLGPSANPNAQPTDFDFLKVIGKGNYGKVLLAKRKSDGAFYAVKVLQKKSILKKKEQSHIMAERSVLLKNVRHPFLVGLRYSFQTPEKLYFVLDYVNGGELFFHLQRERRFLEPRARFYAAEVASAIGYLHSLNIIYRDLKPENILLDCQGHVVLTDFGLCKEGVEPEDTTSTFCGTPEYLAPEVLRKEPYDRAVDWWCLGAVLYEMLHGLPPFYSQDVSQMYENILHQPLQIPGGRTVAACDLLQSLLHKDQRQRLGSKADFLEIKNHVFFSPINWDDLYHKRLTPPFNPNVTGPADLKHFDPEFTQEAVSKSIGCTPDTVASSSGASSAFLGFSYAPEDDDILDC

[5] = biological target: T2, Serine/threonine-protein kinase Sgk2 (Homo sapiens); details: at 1 µM
[6] = biological target: T3, Serine/threonine-protein kinase Sgk3 (Homo sapiens) (UniProt Q96BR1); details: at 0.1 µM
T3 sequence (whole entry): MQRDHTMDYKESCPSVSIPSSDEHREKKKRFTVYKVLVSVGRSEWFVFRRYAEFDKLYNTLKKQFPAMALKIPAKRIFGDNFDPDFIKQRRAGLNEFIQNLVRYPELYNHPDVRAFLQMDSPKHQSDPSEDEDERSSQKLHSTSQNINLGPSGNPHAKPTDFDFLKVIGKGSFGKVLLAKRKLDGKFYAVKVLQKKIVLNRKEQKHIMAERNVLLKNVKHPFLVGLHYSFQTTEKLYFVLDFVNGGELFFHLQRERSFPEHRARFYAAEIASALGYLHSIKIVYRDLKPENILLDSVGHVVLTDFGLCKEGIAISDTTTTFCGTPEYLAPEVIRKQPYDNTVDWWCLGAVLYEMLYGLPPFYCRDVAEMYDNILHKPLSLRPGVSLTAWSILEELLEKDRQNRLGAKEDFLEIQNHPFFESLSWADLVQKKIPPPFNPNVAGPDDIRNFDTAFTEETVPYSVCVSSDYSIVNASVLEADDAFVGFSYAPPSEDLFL

[7] = biological target: T3, Serine/threonine-protein kinase Sgk3 (Homo sapiens); details: at 1 µM
[8] = biological target: 5'-AMP-activated protein kinase catalytic subunit alpha-1 (Homo sapiens) (UniProt Q13131); details: at 0.1 µM
Chain of 5'-AMP-activated protein kinase catalytic subunit alpha-1 (Homo sapiens) (Q13131 whole entry, looked up): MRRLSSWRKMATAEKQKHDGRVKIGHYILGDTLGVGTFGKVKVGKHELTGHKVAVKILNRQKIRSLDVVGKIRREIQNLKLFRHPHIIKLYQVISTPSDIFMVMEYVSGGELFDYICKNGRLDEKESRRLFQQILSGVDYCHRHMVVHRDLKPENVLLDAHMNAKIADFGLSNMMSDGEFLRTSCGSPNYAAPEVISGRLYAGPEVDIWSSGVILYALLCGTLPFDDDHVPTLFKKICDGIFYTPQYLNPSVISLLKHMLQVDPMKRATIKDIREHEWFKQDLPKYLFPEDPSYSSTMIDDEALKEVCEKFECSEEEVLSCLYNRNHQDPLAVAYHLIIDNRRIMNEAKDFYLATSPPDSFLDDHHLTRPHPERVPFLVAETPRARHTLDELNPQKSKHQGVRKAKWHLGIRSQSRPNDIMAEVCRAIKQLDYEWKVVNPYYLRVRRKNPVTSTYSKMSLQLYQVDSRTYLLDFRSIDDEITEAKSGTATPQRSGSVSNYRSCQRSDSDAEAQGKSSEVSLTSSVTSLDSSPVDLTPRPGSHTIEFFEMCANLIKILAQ

[9] = biological target: 5'-AMP-activated protein kinase catalytic subunit alpha-1 (Homo sapiens) (UniProt Q13131); details: at 1 µM
[10] = biological target: 5'-AMP-activated protein kinase catalytic subunit alpha-2 (Homo sapiens) (UniProt P54646); details: at 0.1 µM;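 note: mean inhibition measured on the AMPK complex of alpha2, beta1 and gamma1 subunits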
Chain of 5'-AMP-activated protein kinase catalytic subunit alpha-2 (Homo sapiens) (P54646 whole entry, looked up): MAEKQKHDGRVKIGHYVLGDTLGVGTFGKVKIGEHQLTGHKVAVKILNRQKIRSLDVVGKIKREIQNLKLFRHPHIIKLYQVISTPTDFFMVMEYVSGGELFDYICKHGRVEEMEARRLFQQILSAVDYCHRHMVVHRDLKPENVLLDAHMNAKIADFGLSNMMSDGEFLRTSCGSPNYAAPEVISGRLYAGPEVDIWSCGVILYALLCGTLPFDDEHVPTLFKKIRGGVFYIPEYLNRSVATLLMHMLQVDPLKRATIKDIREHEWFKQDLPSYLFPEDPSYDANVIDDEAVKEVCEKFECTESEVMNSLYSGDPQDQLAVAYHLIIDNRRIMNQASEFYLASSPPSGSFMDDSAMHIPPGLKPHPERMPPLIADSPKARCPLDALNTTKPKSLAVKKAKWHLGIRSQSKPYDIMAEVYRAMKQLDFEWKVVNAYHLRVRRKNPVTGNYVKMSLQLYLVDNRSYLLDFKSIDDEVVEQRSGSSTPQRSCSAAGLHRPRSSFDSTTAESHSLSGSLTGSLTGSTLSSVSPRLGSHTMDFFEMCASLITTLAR

Chain of Ribosomal protein S6 kinase alpha-6 (Homo sapiens) (Q9UK32 whole entry): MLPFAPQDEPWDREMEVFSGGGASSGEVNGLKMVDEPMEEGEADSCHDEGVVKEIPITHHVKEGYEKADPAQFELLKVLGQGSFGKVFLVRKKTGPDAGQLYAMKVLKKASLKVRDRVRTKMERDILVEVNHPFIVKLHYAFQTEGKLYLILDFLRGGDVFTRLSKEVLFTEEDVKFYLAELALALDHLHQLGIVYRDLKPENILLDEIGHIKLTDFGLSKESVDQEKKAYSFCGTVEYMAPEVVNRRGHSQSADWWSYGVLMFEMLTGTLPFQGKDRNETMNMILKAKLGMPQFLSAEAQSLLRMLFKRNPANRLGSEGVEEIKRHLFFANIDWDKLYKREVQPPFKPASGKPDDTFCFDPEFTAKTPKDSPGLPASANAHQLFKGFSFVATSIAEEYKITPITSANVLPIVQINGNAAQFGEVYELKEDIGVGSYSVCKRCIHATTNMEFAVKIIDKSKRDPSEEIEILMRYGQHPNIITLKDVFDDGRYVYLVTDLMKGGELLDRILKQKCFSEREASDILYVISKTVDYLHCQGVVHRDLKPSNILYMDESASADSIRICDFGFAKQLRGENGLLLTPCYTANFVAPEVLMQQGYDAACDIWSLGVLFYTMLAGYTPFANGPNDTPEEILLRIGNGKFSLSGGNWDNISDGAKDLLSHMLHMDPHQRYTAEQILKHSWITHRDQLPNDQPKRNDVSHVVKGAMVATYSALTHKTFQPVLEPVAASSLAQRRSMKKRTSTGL

| Structure (SMILES) | inhibition [1] [%] | inhibition [2] [%] | inhibition [3] [%] | inhibition [4] [%] | inhibition [5] [%] | inhibition [6] [%] | inhibition [7] [%] | inhibition [8] [%] | inhibition [9] [%] | inhibition [10] [%] |
| --- | --- | --- | --- | --- | --- | --- | --- | --- | --- | --- |
| COc1ccc(-c2cc(-c3c[nH]nc3-c3ccccn3)ccn2)cc1 | 1.8 | 2.87 | 7.39 | 5.02 | 5.93 | 4.82 | 6.74 | 4.71 | 6.63 | 0.83 |
| COC(=O)c1sc(-n2cnc3cc(OC)c(OC)cc32)cc1OCc1ccccc1C(F)(F)F | 1.66 | 2.5 | 4.04 | 1.44 | 1.94 | 2.58 | 1.46 | 3.84 | 8.18 | -0.41 |
| CC(=O)NCc1cccc(C#Cc2cncnc2Nc2ccc(OCc3cccc(F)c3)c(Cl)c2)c1 | 1.01 | 0.94 | 0.99 | 4.36 | -2.04 | -1.07 | 1.92 | 1.28 | 3.03 | 2.22 |
| Fc1cccc(COc2ccc(Nc3ncnc4sc(-c5ccco5)cc34)cc2Cl)c1 | 1.67 | 2.84 | 3.04 | 1.55 | 0.68 | 4.19 | 4.61 | 2.46 | 4.38 | 4.1 |
| COc1ccc2[nH]c3c4[nH]c5ccc(OC)cc5c4c4c(c3c2c1)C(=O)NC4=O | 88 | 21.8 | 63.8 | 16.6 | 59.4 | 9.76 | 40.2 | 37 | 78 | 17.9 |
| COc1cccc(-c2c[nH]c3c(N/N=C/c4ccncc4)ncnc23)c1 | 10.6 | 4.36 | 19.1 | 4.85 | 18.2 | 2.69 | 1.84 | 1.39 | 6.84 | 0.02 |
| CN1CCC(n2cnc(-c3ccc(F)cc3)c2-c2ccnc(Nc3ccccc3)n2)CC1 | 2.69 | 2.19 | 5.36 | 3.28 | 5.4 | 2.89 | 3.19 | 2.05 | 3.64 | -0.33 |
| CCn1c(-c2nonc2N)nc2ccccc21 | 10.4 | 4.57 | 5.48 | -0.51 | 9.28 | 2.3 | 23.6 | 3.06 | 1.63 | 0.31 |
| COc1ccc(-c2cc3c(N)ncnc3o2)cc1 | 1.58 | 0.5 | -0.33 | -1.01 | 1.43 | -1.34 | -2.55 | 0.03 | 0.8 | 0.21 |
| c1ccc(COc2ccc(Nc3ncnc4ccc(-c5ccco5)cc34)cc2)cc1 | -0.53 | 1.43 | 0.51 | -1.79 | 2.2 | -0.56 | 0.58 | 0.67 | 2.29 | -2.52 |
| c1cc(-c2cnn3nc(N4CCOCC4)ccc23)nc(NC2CC2)n1 | 10.5 | 2.27 | 3.4 | 9.24 | 9.02 | 4.38 | 2.23 | 4.11 | 6.88 | -0.07 |
| CCN(CC)S(=O)(=O)c1ccc(OC)c(Nc2ncc(-c3ccccc3)o2)c1 | 2.89 | -0.03 | 3.29 | 0.96 | 1.93 | 4.69 | 0.56 | 1.56 | 3.48 | -5.76 |
| Nc1nc(-c2ccc(F)cc2)c(-c2ccc3ncccc3n2)s1 | 3.36 | 2.87 | 4.24 | 4.24 | 4.34 | 4.05 | 3.66 | 3.33 | 5.29 | 1.85 |
| COc1ccc(CNC(=O)c2ccc(-c3cc(-c4nnc(C)o4)ccc3C)cc2)cc1 | 0.1 | 5.7 | 6.79 | 4.8 | 8.78 | 7.73 | 8.7 | 0.41 | 5.85 | 2.84 |
| O=C(O[C@H]1CN[C@H](C#Cc2cc3ncnc(Nc4ccc(Cc5ccccc5)cc4)c3s2)C1)N1CCOCC1 | 1.25 | 1.05 | 1.98 | 0.65 | 7.04 | 2.7 | 5.58 | 2.64 | 1.94 | -0.29 |
| Fc1ccc(-c2cc(-c3c[nH]nc3-c3ccccn3)ccn2)cc1 | 0.89 | 3.85 | 5.98 | 3.86 | 0.65 | 5.08 | 4.1 | 4.84 | 4.83 | 2.6 |
| CS(=O)(=O)CCNCc1coc(-c2ccc3ncnc(Nc4ccc(OCc5ccccc5)cc4)c3c2)c1 | 2.32 | 2.57 | 2.35 | -0.69 | 1.93 | -0.71 | 1.87 | 2.75 | 2.96 | 3.81 |

| Structure (SMILES) | inhibition [1] [%] | inhibition [2] [%] | inhibition [3] [%] | inhibition [4] [%] | inhibition [5] [%] | inhibition [6] [%] | inhibition [7] [%] | inhibition [8] [%] | inhibition [9] [%] | inhibition [10] [%] |
| --- | --- | --- | --- | --- | --- | --- | --- | --- | --- | --- |
| O=S(=O)(CCNCc1ccc(-c2ccc3ncnc(Nc4ccc(OCc5cccc(F)c5)c(Cl)c4)c3c2)o1)c1ccccc1 | 1.81 | 4.12 | 4.02 | 4.25 | 7.28 | 6.67 | 5.71 | 7.7 | 5.94 | 3.89 |
| Fc1ccc(-c2nn3ncccc3c2-c2ccnc(Nc3ccc4c(c3)OCCO4)n2)cc1 | 5.49 | 3.85 | 3.42 | 0.17 | 0.65 | 4.45 | 0.8 | 3 | 1.48 | 3.53 |
| COc1ccc(-c2oc3ncnc(N)c3c2-c2ccc(NC(=O)Nc3cc(C(F)(F)F)ccc3F)cc2)cc1 | 17.4 | 3.83 | 8.65 | 4.57 | 4.27 | 3.71 | 4.09 | 4.2 | 8.8 | 1.55 |
| COc1cc(N2CCN(C(C)C)CC2)ccc1Nc1nc(Nc2ccc(F)cc2C(N)=O)c2cc[nH]c2n1 | 54.8 | -0.27 | 1.48 | 3.52 | -3.53 | 0.95 | 0.42 | 6.33 | 33.5 | 6.34 |
| Cc1ccc2c(-c3ccnc(Nc4ccccc4)n3)c(-c3ccc(F)cc3)nn2n1 | 4.74 | 2.01 | 1.69 | 2.15 | 3.69 | 2.63 | 2.1 | 2.48 | 2.15 | 0.59 |
| CCc1nn2ncccc2c1-c1ccnc(NC2CC2)n1 | 1.93 | 2.68 | 3.56 | 0.28 | -2.61 | 2.22 | 3.01 | 1.09 | 4.1 | 2.14 |
| CC(C)(CO)CNC(=O)c1ccc2c(c1)/C(=N/Nc1ccc(S(N)(=O)=O)cc1)C(=O)N2 | 9.45 | 0.94 | 8.72 | 0.65 | 3.3 | -2.66 | 3.04 | 26 | 72.3 | 6.91 |
| CN(C)CCOc1ccc(-c2nc(-c3ccncc3)c(-c3ccc4c(c3)CC/C4=N\O)[nH]2)cc1 | 2.06 | 2.17 | 4.78 | 2.44 | 5.4 | 2.89 | 4.02 | 2.12 | 5.29 | -0.6 |
| CCn1c(-c2nonc2N)nc2c(C#CC(C)(C)O)ncc(OC3CCNCC3)c21 | 5.51 | 2.06 | 4.36 | 5.71 | 16.4 | 11.2 | 53.4 | 40.5 | 82.6 | 12.1 |
| CCCN(CCS(C)(=O)=O)Cc1ccc(-c2ccc3ncnc(Nc4ccc(OCc5cccc(F)c5)c(Cl)c4)c3c2)o1 | 0.41 | 0.88 | 2.15 | 0.16 | -0.86 | 2.21 | 1.28 | 0.05 | 1.68 | 2.47 |
| COc1cc2c(cc1Nc1nc(Nc3ccsc3C(N)=O)c3cc[nH]c3n1)N(C(=O)CN(C)C)CCC2(C)C | 49.6 | 3.7 | 4.59 | 2.95 | 2.79 | 2.75 | 4.25 | 6.5 | 7.07 | 6.92 |
| Cc1ccc(O)cc1Nc1ccnc2cc(-c3ccccn3)ccc12 | 1.1 | 3.35 | 0.75 | 4.28 | 0.49 | 4.38 | 1.94 | 4.22 | 4.05 | 1.74 |
| CNC(=O)c1cccc(C#Cc2cncnc2Nc2ccc(OCc3cccc(F)c3)c(Cl)c2)c1 | 0.05 | 1.16 | 0.62 | -0.28 | 0.71 | 0.18 | 1.41 | 0.65 | 2.17 | -3.97 |
| COC(=O)Nc1nc2ccc(S(=O)(=O)c3ccc(NC(=O)Nc4cc(C(F)(F)F)ccc4F)cc3)cc2[nH]1 | 1.27 | 3.1 | 0.95 | 3.28 | 0.53 | 2.89 | 1.57 | 1.79 | 1.58 | 2.21 |
| CC1=C(C(=O)Nc2cc(Cl)c3[nH]ncc3c2)C(c2ccc(C(F)(F)F)cc2)CC(=O)N1 (stereo not given) | 36.4 | 4.9 | 17.9 | 4.31 | 12.5 | 8.68 | 34.4 | 18.4 | 62.2 | 5.35 |
| COc1ccc(-c2nn3ncccc3c2-c2ccnc(Nc3ccc4c(c3)OCCO4)n2)cc1 | 2.56 | 1.1 | 1.98 | -0.02 | 0.9 | -1.8 | 0.46 | 1.06 | 1.64 | 0.54 |
